Pol kappa inh – blocks human DNA polymerase kappa activity; purified Pol kappa, fluorescent DNA synthesis assay, 10 min; Potency, µM (top dose mostly 107 µM), for inactives: at the highest dose activity, negative = inhibition, most hits filed as inhibitors; 400,000 tested, 0.53% active; AID 588579; also: potency is read from the fitted curve at half-maximal effect; % is scaled to controls: 0 for no effect and ±100 for the full control effect
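Kinetic fluorescence screen: compound preincubated 15 min RT with 10 nM enzyme; 50 nM substrate (final) initiates; reads at 0/10 min.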
POLI inh – blocks human DNA polymerase iota activity; Pol iota fluorescent replication assay, 10 min; Potency, µM (top dose mostly 115 µM), inactives show top-dose activity, negative = inhibition, hits mostly inhibitors; 390,000 tested, 1% active; Q9UNA4; also: potency is read from the fitted curve at half-maximal effect
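Fluorescent replication assay read twice, at 0 min and 10 min after adding 50 nM (final) substrate. Enzyme (10 nM) and compounds were first incubated 15 min at room temperature; enzyme-free buffer wells were negative controls.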
FEN1 inhibitor – inhibitors of human flap endonuclease 1. AID 588795. 390,000 tested, 0.35% active. Potency, µM (highest dose often 114 µM), inactives show at the top dose activity change, negative = inhibition, usual class: inhibitors. Recombinant FEN1 flap cleavage, fluorescence, 15 min; also: potency is read from the fitted curve at half-maximal effect; % is scaled to controls: 0 for no effect and ±100 for the full control effect; nearly all actives have a fitted effect of over 65% in size
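Nuclease activity of 10 nM FEN1 was measured after 15 min of room-temperature exposure to titrated compounds, by adding 50 nM flap substrate and reading plates at 0 and 15 min.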
Pol beta inh – DNA polymerase beta (human) inhibition | Pol beta primer extension/strand displacement, fluorescence kinetic | 340,000 tested, 1.3% active | AID 485314 | P06746 | Potency, µM (highest dose often 114 µM), without a hit: top-dose activity change, negative = inhibition, hits mostly inhibitors; also: potency is read from the fitted curve at half-maximal effect; % is scaled to controls: 0 for no effect and ±100 for the full control effect
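Kinetic readout of DNA synthesis with strand displacement by Pol beta. Compound and 10 nM enzyme sit 15 min at room temperature; 50 nM substrate starts the reaction, read immediately and at 10 min.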
Pol eta inh – blocks human DNA polymerase eta activity; 390,000 tested, 1.2% active; recombinant Pol eta, fluorescent DNA replication assay; AID 588591; Potency, µM (titrated, usually from 114 µM), for inactives: top-dose activity change, negative = inhibition, usual class: inhibitors; also: potency is read from the fitted curve at half-maximal effect; % is scaled to controls: 0 for no effect and ±100 for the full control effect
Target sequence (Q9Y253 whole entry, looked up): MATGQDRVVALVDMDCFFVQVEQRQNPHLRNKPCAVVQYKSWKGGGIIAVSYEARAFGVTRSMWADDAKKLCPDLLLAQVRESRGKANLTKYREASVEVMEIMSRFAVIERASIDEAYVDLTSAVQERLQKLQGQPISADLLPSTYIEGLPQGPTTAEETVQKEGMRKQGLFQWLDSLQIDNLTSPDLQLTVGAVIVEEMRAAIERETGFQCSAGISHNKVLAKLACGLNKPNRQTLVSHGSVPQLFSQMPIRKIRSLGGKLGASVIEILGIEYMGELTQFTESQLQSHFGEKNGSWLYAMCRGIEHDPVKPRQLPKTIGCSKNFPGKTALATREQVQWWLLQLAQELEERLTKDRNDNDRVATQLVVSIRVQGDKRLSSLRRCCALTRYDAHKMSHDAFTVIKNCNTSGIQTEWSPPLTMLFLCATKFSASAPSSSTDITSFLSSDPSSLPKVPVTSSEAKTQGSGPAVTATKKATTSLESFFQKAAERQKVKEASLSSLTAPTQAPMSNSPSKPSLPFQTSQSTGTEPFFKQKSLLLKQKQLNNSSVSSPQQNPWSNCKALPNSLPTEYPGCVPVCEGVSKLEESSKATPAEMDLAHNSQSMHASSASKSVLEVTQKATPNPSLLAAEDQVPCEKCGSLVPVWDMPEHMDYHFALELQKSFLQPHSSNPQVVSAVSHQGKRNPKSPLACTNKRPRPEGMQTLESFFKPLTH
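Fluorescent replication assay: 50 nM final substrate added after a 15 min room-temperature compound preincubation with 10 nM enzyme. Signal taken at 0 min and again at 10 min.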
PI5P4Ka inh – PI5P4K alpha (human) kinase inhibition; PI5P4Kalpha enzyme, ADP-Glo luminescence, 60 min; hits give low values; 330,000 tested, 1.2% active; AID 652105; max response, %; active = max response of -50% or lower; inconclusive = between -30% and -50%; inactive = -30% or higher; also: value at the top dose of about 77 µM; % is scaled to controls: 0 for no effect and ±100 for the full control effect
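Luminescence from ADP-Glo served as readout of PI5P4Kalpha activity in a qHTS format. Reaction: enzyme, substrate, compound, ATP at 5 microM final, 60 min at RT.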
The depositor's hits bear a star; ? = inconclusive; · = not tested or not shown; [ ] = another dose, or the depositor's remark. The list is not random: actives were taken first. Their share in the collection is about 2.8%. Unless noted, calls follow the shape of the dose curve; as a rule, active = well fitted curve in the direction sought with a large enough effect; inconclusive = small, poorly fitted or top-dose-only effect, or another doubt; inactive = no such curve, though single readings can be large; an effect the other way counts as inactive or inconclusive.

SMILES	Pol kappa inh	POLI inh	FEN1 inhibitor	Pol beta inh	Pol eta inh	PI5P4Ka inh
Cc1ccc(NC(=O)CSc2nc(-c3ccco3)nc3cc(=O)[nH]n23)cc1C	?	?	1%	40µM*	?	·
O=C(O)c1ccc(CN2C(=O)c3ccc(C(=O)O)cc3C2=O)cc1	4%	-5%	-16%	20%	5%	-58*
CCOc1ccc(CCNC(=O)CCS(=O)(=O)c2ccc(Br)cc2)cc1OCC	9%	6%	-3%	-22%	-5%	3
Oc1ccc2ccccc2c1/C=N/c1nc2c(s1)CCCC2	1%	?	-23%	1%	5%	-12
CC(=O)NCCNC(=O)c1ccc(Cn2c(=O)[nH]c3ccsc3c2=O)cc1	0%	21%	12%	56%	-24%	-5
CC(=O)Sc1nc(-c2ccccc2)[nH]c1S(=O)(=O)c1ccc(C)cc1	8%	77%	-1%	9%	-19%	-81*
COc1cccc(N2CC(C(=O)Nc3nnc(SCc4ccccn4)s3)CC2=O)c1 (centres undefined)	-24%	1%	-6%	-7%	4%	-29
COc1cc(Nc2c3ccccc3nc3ccccc23)cc(OC)c1OC	-6%	?	?	14µM*	-7%	-8
NC(=O)[C@H]1CC2(CC(c3cccc(NC(=O)CC(c4ccccc4)c4ccccc4)c3)=NO2)CN1C(=O)C(c1ccccc1)c1ccccc1 (some centres undefined)	0%	24%	-5%	3%	-10%	-5
CCCCn1c(-c2ccc(OC)cc2)nc2c(=O)n(C)c(=O)[nH]c21	-3%	-6%	10%	22%	-11%	?
O=C(c1cc2ncc(Br)cn2n1)N1CCOCC1	-4%	-4%	2%	6%	1%	·
CCOC(=O)c1ccc(N=c2ssnc2Cl)cc1	4%	37%	?	7%	-3%	-79*
O=C(CCS(=O)(=O)c1ccccc1)Nc1ccc(Cl)cn1	-17%	17%	1%	32µM*	-4%	-5
[O][C@H]1[C@@H](O)[C@@H](CO)O[C@@H](O[C@@H]2[C@@H]3OC[C@H]2O[C@H](O[C@@H]2[C@@H](O)[C@H](C[C@@H]4[C@@H]5OC[C@H]4O[CH][C@@H]5O)O[C@H](CO)[C@@H]2OS(=O)(=O)O)[C@@H]3OS(=O)(=O)O)[C@@H]1O	32µM*	·	·	·	·	·
O=C(c1ccc(Cl)cc1)n1c(NCc2ccccc2)n[nH]c1=S	-3%	132%	-2%	-1%	-21%	-3
CCOC(=O)c1c(C)[nH]c(C)c1C(=O)COc1ncnc2ccccc12	-1%	36%	-6%	-11%	6%	-55*
Cc1ccc(OCCn2nnc3sc4c(c3c2=O)CCC(C(C)(C)C)C4)cc1 (centres undefined)	-13%	-11%	-5%	22µM*	·	·
Cc1ccc(-c2cc(C(=O)N/N=C/c3ccc(Cl)cc3)n[nH]2)o1	-4%	?	-19%	25µM*	?	-14
COc1ccc(C)cc1NC(=O)CN(C)S(=O)(=O)c1ccc2c(c1)CC(C)N2C(C)=O (centres undefined)	0%	-8%	-29%	60%	-5%	2
COC1=CC(=NCl)C=CC1=NCl	·	·	·	·	·	-62*
CCOC(=O)Cn1c(CCC(=O)O)ccc1-c1ccc(F)cc1	-6%	-28%	-8%	2%	-1%	1
COc1ccc(CN2CC[C@H]3C=CC[C@@H](C(=O)NC4CCCCC4)[C@H]3C2=O)cc1OC	-22%	?	15%	·	·	·
NC(N)=NS(=O)(=O)c1ccc(NC(=S)NC(=O)/C=C/c2ccco2)cc1	-21%	?	-11%	-5%	-20%	-19
COc1cc(C)ccc1OCCOCCOc1cc(C)c(C)cc1Br	-4%	100µM*	6%	-3%	-12%	6
Cn1cc(C(c2ccccc2)c2ccc(Cl)s2)c2ccccc21 (centres undefined)	-12%	3%	-15%	2%	-17%	·
SMILES	Pol kappa inh	POLI inh	FEN1 inhibitor	Pol beta inh	Pol eta inh	PI5P4Ka inh
CCOC(=O)c1sc(NC(=O)c2nc3nc(C)cc(C(F)F)n3n2)c(C(=O)OC(C)C)c1C	-20%	-17%	5%	-10%	89µM*	·
COc1ccc(NC(=O)Nc2cccc(OCc3cc(=O)n4cccc(C)c4n3)c2)c(OC)c1	-10%[60.1 µM]	-7%	12%	6%	-9%	·
Cc1nc2scc(C)n2c(=O)c1S(=O)(=O)Nc1ccc(N2CCN(S(C)(=O)=O)CC2)cc1	-11%	50µM*	8%	?	?	-5
COc1ccc(CCn2c(=N)c(C(=O)NCc3ccco3)cc3c(=O)n4ccccc4nc32)cc1OC	?	16µM*	-21%	·	45µM*	-2
CCOC(=O)CSc1nc2cc(OC)ccc2cc1C#N	?	-15%	4%	0%	-14%	·
O=C(NC1CCCCC1)C(c1cccc2ccccc12)n1c(=O)c(-c2ccco2)nc2ccccc21 (centres undefined)	·	·	·	·	·	-82*
Cc1cc(C(=O)CSc2nnnn2C)c(C)n1Cc1ccco1	-7%	79µM*	-2%	?	7%	-20
COc1ccc(Br)c(/C=N/NC(=O)COc2ccc(-c3ccccc3)cc2)c1	-2%	?	-8%	2%	-6%	1
COc1ccc(C2C=C(c3cccc(OC)c3)Nc3c(C(=O)Nc4ccccc4)cnn32)cc1 (centres undefined)	-20%	9%	-1%	0%	-16%	·
COc1ccccc1C(=O)Nc1nc2ccc(S(C)(=O)=O)cc2s1	-12%	-6%[58.9 µM]	11%	5%	-4%	·
Cc1ccccc1N1CC(C(=O)Nc2nnc(SCc3ccccn3)s2)CC1=O (centres undefined)	-27%	?	17%	79µM*	50µM*	?
CC(=O)c1sc(C(=O)O)c(-c2ccco2)c1-c1ccco1	45µM*	?	?	20µM*	22µM*	?
O=C(NNC(=O)c1ccccc1O)c1cccc(Br)c1	-18%	19%	22%	25%	0%	3
CCOc1cc(C2C(C#N)=C(N)Oc3n[nH]c(-c4ccccc4)c32)ccc1O (centres undefined)	-2%	25µM*	-17%	37%	1%	?
Cc1cc(C)cc(NC(=O)N2CCC(CN3CCCCCC3)CC2)c1	-1%	18%	-2%	0%	-15%	·
Cc1ccsc1C(=O)OCC(=O)NCc1ccco1	4%	155%	5%	0%	-24%	-7
C#CCOCCOCCOCCNc1nc(N2CCN(C(=O)CCCCCCCCCCNC(=O)[C@@H](CCSC)n3cc(CCO)nn3)CC2)nc(N2CCN(C(=O)CCCCCCCCCCNC(=O)[C@H]([C@@H](C)CC)n3cc(CCCCCN)nn3)CC2)n1	-15%	?	79µM*	·	?	-54*
